Test results: PubChem BioAssay AID1159580 (chemical genetic matrix, 2015)
“And” between values parts separate entries of the source, which are not always exact repeats. Identical values can stand only once. The campaign covered roughly 5,500 compounds. About 2,000 (36%) were called active. Not shown: some 18% with an inconclusive outcome. Rule as the data show it: active = normalized growth mostly below about 0.91 (no sharp cut-off); inconclusive = no clear call, values can overlap the other calls; inactive = mostly above about 0.92. This is one part of the list.

Experiment: chemical genetic growth profiling, strain panel (AID 1159580);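 also: tested at 20 µM; growth read once vehicle control cultures reached saturation at 30 °C; 1 = growth at the plate median or of vehicle wells; lower values mean less growth of the strain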
Settings: S. cerevisiae deletion strains, growth OD

Measured: normalized growth

Cc1ccnc(NS(=O)(=O)c2ccc(N)cc2)n1
inactive: locus YAL013W, strain DEP1, hits give low values 1 | locus YAL021C, strain ccr4, hits give low values 0.971 | locus YAL026C, strain drs2, hits give low values 0.994 | locus YAL030W, strain snc1, hits give low values 0.999 | locus YBL061C, strain skt5, hits give low values 0.997 | locus YBR009C, strain hhf1, hits give low values 1.01 | locus YBR021W, strain FUR4, hits give low values 0.994 | locus YBR023C, strain chs3, hits give low values 0.998 | locus YBR171W, strain sec66, hits give low values 1.02 | locus YBR229C, strain ROT2, hits give low values 1 | locus YBR231C, strain swc5, hits give low values 1.01 | locus YBR279W, strain paf1, hits give low values 1.01 | locus YCL011C, strain gbp2, hits give low values 0.969 | locus YCL016C, strain dcc1, hits give low values 0.968 | locus YCL029C, strain bik1, hits give low values 1.02 | locus YCL061C, strain MRC1, hits give low values 1.01 | locus YCL069W, strain vba3, hits give low values 0.998 | locus YCR088W, strain abp1, hits give low values 1 | locus YDL005C, strain med2, hits give low values 1 | locus YDL035C, strain GPR1, hits give low values 1.01 | locus YDL040C, strain nat1, hits give low values 0.999 | locus YDL074C, strain BRE1, hits give low values 0.978 | locus YDL101C, strain DUN1, hits give low values 1.01 | locus YDL134C, strain PPH21, hits give low values 1.01 | locus YDL185W, strain tfp1, hits give low values 0.967 | locus YDL192W, strain arf1, hits give low values 1.02 | locus YDR001C, strain nth1, hits give low values 0.999 | locus YDR069C, strain doa4, hits give low values 1.02 | locus YDR101C, strain arx1, hits give low values 1.01 | locus YDR137W, strain rgp1, hits give low values 1.03 | locus YDR150W, strain NUM1, hits give low values 1 | locus YDR159W, strain sac3, hits give low values 0.968 | locus YDR162C, strain NBP2, hits give low values 1 | locus YDR195W, strain ref2 1 | locus YDR297W, strain sur2, hits give low values 1.01 | locus YDR318W, strain mcm21, hits give low values 1.02 | locus YDR334W, strain swr1, hits give low values 0.995 | locus YDR335W, strain msn5, hits give low values 0.986 | locus YDR388W, hits give low values 1.01 | locus YDR392W, strain spt3, hits give low values 0.887 | locus YDR502C, strain sam2, hits give low values 1.01 | locus YEL003W, strain gim4, hits give low values 1.02 | locus YEL037C, strain rad23, hits give low values 1.01 | locus YEL061C, strain CIN8 (second series), hits give low values 1 | locus YEL061C, strain CIN8, hits give low values 1 | locus YER015W, strain faa2, hits give low values 0.992 | locus YER016W, strain bim1, hits give low values 1.01 | locus YER110C, hits give low values 1.02 | locus YER111C, strain swi4, hits give low values 0.998 | locus YER155C, strain BEM2 (second series), hits give low values 1.02 | locus YER155C, strain BEM2, hits give low values 1 | locus YER167W, strain BCK2, hits give low values 1.01 | locus YFR010W, strain ubp6, hits give low values 1.02 | locus YGL078C, strain dbp3, hits give low values 1.01 | locus YGL086W, strain mad1, hits give low values 1.01 | locus YGL167C, strain pmr1, hits give low values 0.992 | locus YGL173C, strain kem1, hits give low values 1.02 | locus YGL227W, strain vid30, hits give low values 0.999 | locus YGL240W, strain doc1, hits give low values 1.03 | locus YGL248W, strain PDE1, hits give low values 0.998 | locus YGL253W, strain hxk2, hits give low values 0.996 | locus YGR078C, strain PAC10, hits give low values 0.971 | locus YGR135W, strain pre9, hits give low values 1.01 | locus YGR229C, strain SMI1, hits give low values 0.97 | locus YGR252W, strain gcn5, hits give low values 0.984 | locus YHR013C, strain ard1, hits give low values 0.987 | locus YHR027C, strain rpn1, hits give low values 0.999 | locus YHR030C, strain SLT2, hits give low values 1 and 0.973 | locus YHR079C, strain IRE1 (second series), hits give low values 1.01 | locus YHR079C, strain IRE1, hits give low values 0.973 | locus YHR094C, strain hxt1, hits give low values 1.01 | locus YHR129C, strain ARP1, hits give low values 1.01 | locus YHR142W, strain chs7, hits give low values 1 | locus YHR200W, strain rpn10, hits give low values 1.01 | locus YIL066C, strain RNR3, hits give low values 1.01 | locus YIL073C, strain SPO22, hits give low values 1.02 | locus YIL125W, strain kgd1, hits give low values 1 | locus YIR030C, strain dcg1, hits give low values 1.02 | locus YJL092W, strain hpr5, hits give low values 1 | locus YJL095W, strain BCK1 (second series), hits give low values 1 | locus YJL095W, strain BCK1, hits give low values 1.01 and 0.972 | locus YJL115W, strain asf1, hits give low values 0.992 | locus YJL129C, strain trk1, hits give low values 0.996 | locus YJL134W, strain LCB3, hits give low values 1 | locus YJL154C, strain vps35, hits give low values 1.01 | locus YJL164C, strain tpk1, hits give low values 0.968 | locus YJL166W, strain qcr8, hits give low values 1.02 | locus YJL168C, strain set2, hits give low values 1.01 | locus YJL187C, strain SWE1 (second series), hits give low values 1.01 | locus YJR043C, strain POL32, hits give low values 1.01 | locus YJR066W, strain TOR1, hits give low values 0.937
